Sampled rows, rich in hits. Any-hit rate of the full collection: about 4.6%.
TRHR enhancer-1 – qHTS for Small Molecule Agonists and Allosteric Enhancers of Human TRH Receptor: Primary Screen for Enhancers; Thyrotropin-releasing hormone receptor (Homo sapiens), P34981; TRHR cells, fluo-8 calcium fluorescence, EC20 TRH enhancement; enhancement, % at 2 µM; 0.66% of 360,000 active; in the data active means enhancement above about 30%; further: 0% is about no effect
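Enhancer read-out: after compound pinning and an initial kinetic agonist-mode read, an EC20 of TRH (10 nM final) was injected and fluo-8 calcium signal (Ex 480/Em 530) followed at 1 s/cycle for 100 cycles in TRHR-expressing cells.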
TRHR agonist-1 – qHTS for Small Molecule Agonists and Allosteric Enhancers of Human TRH Receptor: Primary Screen for Agonists; Thyrotropin-releasing hormone receptor (Homo sapiens), P34981; TRHR cells, calcium flux fluo-8, FDSS agonist mode; activation, % at 2 µM; 0.18% of 360,000 active; AID 493084, 2011; further: 0% is about no effect
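In this calcium-flux screen, cells bearing human TRHR are dye-loaded with fluo-8, baselined for 10 cycles, then exposed to library compounds; positive kinetic calcium responses during the agonist phase mark hits, with TRH as control.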
D1 agonist – Allosteric Agonists of the Human D1 Dopamine Receptor: qHTS. D(1A) dopamine receptor (Homo sapiens), P21728. HEK293 T-REx D1 cells, calcium flux, agonist mode. activation, % at 2 µM. 1% of 360,000 active; further: 0% is about no effect
Target sequence (P21728 whole entry, looked up): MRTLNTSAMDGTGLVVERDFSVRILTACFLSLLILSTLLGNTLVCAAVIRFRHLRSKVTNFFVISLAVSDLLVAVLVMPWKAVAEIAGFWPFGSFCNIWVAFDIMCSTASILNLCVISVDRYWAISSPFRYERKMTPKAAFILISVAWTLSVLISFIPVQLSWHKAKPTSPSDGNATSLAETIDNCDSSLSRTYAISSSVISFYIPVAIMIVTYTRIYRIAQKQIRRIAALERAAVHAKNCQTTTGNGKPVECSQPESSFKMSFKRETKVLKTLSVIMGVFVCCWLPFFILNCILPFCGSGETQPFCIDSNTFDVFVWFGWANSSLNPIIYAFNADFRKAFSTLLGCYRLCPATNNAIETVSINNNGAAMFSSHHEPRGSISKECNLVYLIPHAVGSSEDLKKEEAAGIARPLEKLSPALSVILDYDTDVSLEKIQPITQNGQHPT
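Agonism was scored from calcium flux recorded over 180 s (1 read/s) after pintool compound addition, following a 10-cycle baseline. Cells were inducible force-coupled HEK293 TREx D1, plated overnight at 30 C and loaded with no-wash calcium dye.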
D1 antag – Antagonist of Human D 1 Dopamine Receptor: qHTS; activity change, negative = inhibition, % at 10 µM; HEK293 TREx D1 cells, calcium flux, dopamine EC80; active compounds read low; 3.2% of 360,000 active; in the data active means activity change below about -30%; further: on the % scale 0 is the no-effect control and ±100 the full control effect
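After overnight tetracycline induction at 30 C, force-coupled D1 HEK293 cells took up a no-wash calcium dye at room temperature. Compounds were added and monitored 180 s, and the response to EC80 dopamine was then recorded.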
D1 potentiator – Potentiators of Human D1 Dopamine Receptor: qHTS | D(1A) dopamine receptor (Homo sapiens), P21728 | HEK293 TREx D1 cells, calcium flux, dopamine EC20 potentiation | potentiation, % at 10 µM | 0.036% of 360,000 active | AID 504651, 2011; in the data active means potentiation above about 30%; further: 0% is about no effect
TRHR enhancer-2 – qHTS for Small Molecule Agonists and Allosteric Enhancers of Human TRH Receptor: Confirmation Screen for Enhancers; AID 493076, 2011; TRH receptor cell assay, enhancer confirmation qHTS; 970 tested, under 10 active; shares compounds with TRHR enhancer-1; activity change, negative = inhibition, % at 46.1 µM; active means well fitted curve in the direction sought with a large enough effect; an effect the other way counts as inactive or inconclusive;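 further: compound effect scored on response to added TRH at EC20 of 10 nM; 0% is about no effect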
TRHR agonist-2 – qHTS for Small Molecule Agonists and Allosteric Enhancers of Human TRH Receptor: Confirmation Screen for Agonists; shares compounds with TRHR enhancer-1; AID 493078, 2011; 8% of 970 active; TRHR-expressing cells, agonist activation read-out; Potency, µM (doses to about 46.1 µM), for the others: at the top dose activation, actives largely listed as activators; active means well fitted curve in the direction sought with a large enough effect; an effect the other way counts as inactive or inconclusive; further: potency means the concentration at half of the fitted maximal effect; 0% is about no effect; nearly all actives have a fitted effect of over 75% in size
The depositor's hits bear a star; ? = inconclusive; . = no result given. Unless noted, no stated cut-off is given here; in the data, active means activation above about 30%; inactive means the rest.

SMILES	TRHR enhancer-1	TRHR agonist-1	D1 agonist	D1 antag	D1 potentiator	TRHR enhancer-2	TRHR agonist-2
CCOC(=O)C1=NN(c2ccccc2)C2C(=O)N(c3ccccc3OC)C(=O)C12 (stereo unspecified)	-0.2	-1.2	5.0	11.3	2.7	.	.
OCCc1ccc(O)c(-n2nc3ccccc3n2)c1	44.1*	0.2	4.0	-6.6	0.2	-0.1	6.5%
COc1ccc(C(=O)Nc2cc(-c3nc4ccccc4s3)ccc2OC)cc1	-5.0	2.0	1.7	-3.7	-2.0	.	.
CCc1ccc(NC(=O)N(Cc2cccnc2)Cc2ccco2)cc1	42.8*	-1.2	-2.1	.	-1.8	?	16.4µM*
O=C(Nc1ncc(Cc2ccccc2)s1)C1CCCO1 (stereo unspecified)	-4.7	-0.7	3.0	-11.7	-0.7	.	.
COc1cc(/C=C2\SC(=S)N(NS(=O)(=O)c3ccc(C)cc3)C2=O)ccc1O	-4.5	36.0*	81.6*	-9.0	3.7	-3.2	?
CC(C)(C)c1ccc(-c2csc(NNC3=NCCCCC3)n2)cc1	55.1*	0.4	-0.2	.	0.6	7.0	5.8%
CC1Cc2cc(/C(O)=C3/C(=O)C(=O)N(CCN4CCOCC4)C3c3ccc(N(C)C)cc3)ccc2O1 (stereo unspecified)	41.9*	0.4	6.4	-3.8	-5.5	-3.3	2.0%
Cc1cccc(-c2cc(C(=O)Nc3cccnc3)c3ccccc3n2)c1	16.3	0.6	1.2	-1.5	8.3	.	.
Cc1ccc(C(=O)NNC(=O)C2CCCN(c3ncccn3)C2)cc1 (stereo unspecified)	-4.7	-0.1	1.8	-20.8	-8.2	.	.
CCC(=O)NC1=C(NC(C)c2ccccc2)C(=O)c2ccccc2C1=O (stereo unspecified)	50.3*	0.4	2.6	5.3	4.7	-5.2	2.5%
O=C(/C=C/c1cn(CC(O)CN2CCCCC2)c2ccccc12)c1cccs1 (stereo unspecified)	6.7	35.9*	46.2*	-0.4	-7.0	4.9	?
O=C(NCCOc1ccccc1)c1cccc2c1C(=O)c1ccc(Cl)cc1S2(=O)=O	-4.5	0.2	0.8	22.1	0.1	.	.
O=S(=O)(NC1CCN(Cc2ccccc2)CC1)c1cccc(S(=O)(=O)N2CCOCC2)c1	-1.9	0.5	0.8	-5.7	-3.0	.	.
O=C(NCCCN1CCN(c2ccc(F)cc2)CC1)c1cnn(-c2ccc(F)cc2)c1-n1cccc1	4.2	0.6	9.7	1.2	-2.2	.	.
O=C(O)c1cccc(CSc2nc(-c3ccc(Cl)cc3)cc(C(F)(F)F)n2)c1	41.7*	-0.5	9.2	-37.3*	-0.3	-9.6	?
CCCCOc1ccc(OCCSc2nc3ccccc3n2CC(=O)O)cc1	56.3*	-0.1	0.7	5.5	-3.2	3.8	-0.6%
CCOc1ccccc1C(=O)N(Cc1ccc(C)o1)C1CCS(=O)(=O)C1 (stereo unspecified)	-2.9	0.1	2.5	-10.1	-5.7	.	.
CC1(c2ccc(Cl)cc2)NC(=O)N(CC(=O)NCCC2=CCCCC2)C1=O (stereo unspecified)	80.7*	0.2	4.2	12.4	1.0	0.3	0.9%
CCC(=O)Nc1ccc(S(=O)(=O)N2CCCCC2)cc1OC	44.3*	1.3	1.6	-3.9	0.5	-7.2	-0.6%
Cc1nc2ccc(S(=O)(=O)Nc3cccc(-c4nc5cccnc5s4)c3)cc2s1	2.9	0.5	2.5	-0.4	-6.3	.	.
CCCCn1c(N)c(N(CCC(C)C)C(=O)c2ccc(C)c(S(=O)(=O)N3CCOCC3)c2)c(=O)[nH]c1=O	29.7	0.1	5.3	34.6	-2.5	.	.
COc1ccc(Nc2cc(C)nc3c(C)cccc23)cc1OC	-0.7	-0.3	3.9	-9.6	2.2	.	.

Source: PubChem BioAssay (National Center for Advancing Translational Sciences (NCATS))
